This is an account of results in PubChem BioAssay (Tox21).

Results filed as inconclusive are left out. Active and inactive are the calls of the source. Unless noted, the call rests on the fitted dose curve; in most records, active means well fitted curve in the direction sought with a large enough effect in the repeat runs; inconclusive means weak or mixed curves; inactive means no such curve, though single readings can be large; an effect the other way counts as inactive or inconclusive.

The nature of assay [1]: qHTS assay to identify small molecule antagonists of the thyroid receptor (TR) signaling pathway - cell viability counter screen (AID 743064). Further: nearly all actives have a fitted effect of over 50% in size. In outline: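 Rat GH3 pituitary tumor cells stably expressing two TR response elements driving luciferase were plated, rested 4 h, then dosed with library compounds and T3 (1 nM final). After 23.5 h at 37 °C, CellTiter-Fluor was added for 30 min and fluorescence recorded.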
(qHTS replaces the single test concentration by a dilution series.)

Assay [2] can be described thus: qHTS assay to identify small molecule antagonists of the thyroid receptor (TR) signaling pathway (AID 743065). Further: series mostly up to about 70 µM; nearly all actives have a fitted effect of over 55% in size. In outline: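 GH3.TRE-Luc rat pituitary cells carrying two TR response elements driving luciferase were plated for 4 h, given compound plus 1 nM T3 (final), and incubated 23.5 h at 37 C. ONE-Glo luminescence measured reporter inhibition; CellTiter-Fluor fluorescence tracked cytotoxicity.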

Assay [3] has as its system thyroid hormone receptor (rat, GH3 cells). Put plainly: qHTS assay to identify small molecule agonists of the thyroid receptor (TR) signaling pathway (AID 743066; calls by dose curve).
The target of assay [4] is Estrogen receptor (Homo sapiens) (UniProt P03372). As to the kind of experiment: qHTS assay to identify small molecule antagonists of the estrogen receptor alpha (ER-alpha) signaling pathway (AID 743069; active means well fitted curve in the direction sought with a large enough effect in the signal ratio in the repeat runs, not every such curve was filed as active; the % refers to the signal ratio). In outline: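 Estradiol-stimulated ER-alpha-UAS-bla HEK293 cells, 18 hr compound exposure at 37C. LiveBLAzer B/G substrate, 2 hr RT, fluorescence read.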
Assay [5] can be described thus: qHTS assay to identify small molecule antagonists of the estrogen receptor alpha (ER-alpha) signaling pathway - cell viability counter screen (AID 743074; calls by dose curve;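 further: HEK293 cells carrying ER-alpha-UAS-bla reporter stimulated with 17beta-estradiol; nearly all actives have a fitted effect of over 45% in size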).
The target in assay [6] is Estrogen receptor (Homo sapiens) (UniProt P03372). Put plainly: qHTS assay to identify small molecule agonists of the estrogen receptor alpha (ER-alpha) signaling pathway (AID 743075; calls by dose curve;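 further: HEK293 GripTite cells with ER-alpha and UAS-driven beta-lactamase reporter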).
The target is the same in assay [7]. Put plainly: qHTS assay to identify small molecule agonists of the estrogen receptor alpha (ER-alpha) signaling pathway using the BG1 cell line (AID 743079). Further: nearly all actives have a fitted effect of over 20% in size. Further: potency means the concentration at half of the fitted maximal effect.
Assay [8] can be described thus: qHTS assay to identify small molecule antagonists of the estrogen receptor alpha (ER-alpha) signaling pathway using the BG1 cell line (AID 743080; calls by dose curve;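 further: BG1 cells stimulated with 17beta-estradiol alongside compound; series mostly up to about 70 µM; nearly all actives have a fitted effect of over 25% in size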). The method, boiled down: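 Luminescence from a 4×ERE-luciferase reporter in BG1-Luc-4E2 cells served as read-out. Cells, pre-cultured 5 days in stripped-serum phenol-red-free medium, were exposed to compound with 17beta-estradiol co-stimulation for 21.5 h at 37 C.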

Assay [9] is described as follows: qHTS assay to identify small molecule antagonists of the estrogen receptor alpha (ER-alpha) signaling pathway using the BG1 cell line - cell viability counter screen (AID 743081).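 Further: compound given together with 17beta-estradiol as the ER stimulus; series mostly up to about 70 µM; nearly all actives have a fitted effect of over 45% in size.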
In assay [10] the target is Aromatase (Homo sapiens) (UniProt P11511). As to the kind of experiment: qHTS assay to identify aromatase inhibitors (AID 743083). Further: series mostly up to about 70 µM; nearly all actives have a fitted effect of over 55% in size.
Chain of Aromatase (Homo sapiens) (P11511 whole entry, looked up): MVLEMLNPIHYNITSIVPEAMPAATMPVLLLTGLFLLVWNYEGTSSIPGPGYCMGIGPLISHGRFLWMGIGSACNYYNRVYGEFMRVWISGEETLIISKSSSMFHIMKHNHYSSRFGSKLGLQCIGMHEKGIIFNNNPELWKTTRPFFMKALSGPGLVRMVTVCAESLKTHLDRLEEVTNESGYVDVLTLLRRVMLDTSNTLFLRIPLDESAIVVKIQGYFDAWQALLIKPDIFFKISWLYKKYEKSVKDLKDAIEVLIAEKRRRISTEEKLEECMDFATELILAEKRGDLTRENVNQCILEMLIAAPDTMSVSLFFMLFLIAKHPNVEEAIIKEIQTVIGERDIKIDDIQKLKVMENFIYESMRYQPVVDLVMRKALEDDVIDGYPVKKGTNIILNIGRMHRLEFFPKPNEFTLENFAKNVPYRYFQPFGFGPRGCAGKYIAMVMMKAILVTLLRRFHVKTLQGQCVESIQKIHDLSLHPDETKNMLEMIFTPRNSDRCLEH

Chain of Estrogen receptor (Homo sapiens) (P03372 whole entry, looked up): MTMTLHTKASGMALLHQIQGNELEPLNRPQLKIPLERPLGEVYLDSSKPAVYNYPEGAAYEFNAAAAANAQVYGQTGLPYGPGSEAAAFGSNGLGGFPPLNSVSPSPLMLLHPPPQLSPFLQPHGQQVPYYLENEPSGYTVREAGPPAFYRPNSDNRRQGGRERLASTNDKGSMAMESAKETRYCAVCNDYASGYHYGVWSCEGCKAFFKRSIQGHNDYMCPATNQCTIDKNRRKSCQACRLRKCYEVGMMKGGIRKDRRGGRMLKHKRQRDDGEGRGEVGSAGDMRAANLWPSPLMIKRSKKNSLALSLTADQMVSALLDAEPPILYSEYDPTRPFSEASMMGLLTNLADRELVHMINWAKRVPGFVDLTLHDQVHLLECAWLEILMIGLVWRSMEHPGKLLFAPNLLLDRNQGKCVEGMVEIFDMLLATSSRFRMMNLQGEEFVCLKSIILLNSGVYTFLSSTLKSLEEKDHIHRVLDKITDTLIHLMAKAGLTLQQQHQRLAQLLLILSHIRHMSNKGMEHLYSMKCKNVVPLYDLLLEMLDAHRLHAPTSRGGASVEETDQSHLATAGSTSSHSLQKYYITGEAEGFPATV

On to `Cc1ccc(-c2ncc(Cl)cc2-c2ccc(S(C)(=O)=O)cc2)cn1`, for which the Potency result in assay [1], in assay [2], in assay [4], in assay [5], in assay [6] and in [7] was “inactive” each time. The Potency entry in assay [8] is “inactive”. Moreover, the outcome in [3], in assay [9] and in assay [10] was inactive.

`CC(C)CCCO`: the Potency result in assay [1], in assay [2], in assay [4], in assay [5], in assay [6] and in assay [7] was “inactive” in each case. Besides, the Potency entry in assay [8] is “inactive”. For the same molecule, the molecule was classed as inactive in [3], in assay [9] and in assay [10].

As for `CC1=CCC(O)(C(C)C)CC1` (centres undefined), the Potency result in assay [1], in assay [2], in [4], in assay [5], in [6] and in assay [8] was “inactive” each time. Further, the molecule was classed as inactive in assay [3], in [9] and in [10].

As for `CCCCCCCC1CCCC1=O` (centres undefined), the Potency entry in [1], in assay [2], in assay [4], in assay [5], in assay [6] and in assay [7] was “inactive” throughout. For the same molecule, the Potency entry in assay [8] is “inactive”. Besides, the molecule was classed as inactive in assay [3], in assay [9] and in assay [10].

On to `CO[C@@]1(NC(=O)CSC[C@@H](N)C(=O)O)C(=O)N2C(C(=O)O)=C(CSc3nnnn3C)CS[C@@H]21`, for which the Potency result in [1], in [2], in assay [4], in assay [5], in [6] and in assay [7] was “inactive” throughout. Further, in assay [8], the Potency entry was “inactive”. The outcome in [3] and in assay [10] was inactive.

For `C=C[Si](OC(C)=O)(OC(C)=O)OC(C)=O`, the Potency result in assay [1], in assay [2], in assay [4], in [5], in assay [6] and in assay [7] was “inactive” in each case. Moreover, the Potency entry in assay [8] was “inactive”. The outcome in assay [3], in assay [9] and in assay [10] was inactive.

For `O=C(O)CC(C(=O)O)S(=O)(=O)O` (centres undefined), the Potency result in assay [1], in assay [2], in assay [4], in assay [5], in [6] and in assay [7] was “inactive” each time. For the same molecule, the Potency result in assay [8] is “inactive”. For the same molecule, the call in assay [3], in assay [9] and in [10] was inactive.

Turning to `O=C(O)c1cn(C2CC2)c2cc(N3CCNCC3)c(F)cc2c1=O`, the Potency entry in assay [1], in [2], in assay [4], in [5], in assay [6] and in assay [7] was “inactive” each time. Moreover, the Potency result in assay [8] was “inactive”. Further, the result in assay [3] and in [9] was inactive.

As for `CC1=NN(c2cccc(S(=O)(=O)O)c2)C(=O)C1`, the Potency result in assay [1], in [2], in assay [4], in assay [5], in assay [6] and in assay [7] was “inactive” throughout. The Potency result in assay [8] was “inactive”. For the same molecule, the outcome in assay [3], in assay [9] and in [10] was inactive.

In the case of `CC(CC=O)CC(C)(C)C` (centres undefined), the Potency entry in assay [1], in [2], in [4], in assay [6], in [7] and in [8] was “inactive” each time. In addition, the outcome in [3], in assay [9] and in assay [10] was inactive.

Regarding `CC1(C)OC[C@@H](COC(=O)CCc2ccc(OC[C@@H](O)CNCCNC(=O)N3CCOCC3)cc2)O1`, the Potency entry in assay [1], in assay [2], in [4], in assay [5], in assay [6] and in assay [7] was “inactive” throughout. For the same molecule, the Potency entry in assay [8] was “inactive”. The molecule was classed as inactive in assay [3], in assay [9] and in [10].

Regarding `OCCCCCO`, the Potency result in [1], in [2], in assay [4], in assay [5], in assay [6] and in assay [8] was “inactive” in each case. Further, the molecule was called inactive in [3], in assay [9] and in assay [10]. Moreover, the Potency in assay [7] is 40.3 µM (active).

As to `CC(=O)N[C@H]1[C@H]([C@H](O)[C@H](O)CO)OC(C(=O)O)=C[C@@H]1N=C(N)N`, the Potency result in [1], in [2], in assay [4], in assay [6], in assay [7] and in assay [8] was “inactive” each time. Besides, the result in assay [3], in [9] and in assay [10] was inactive.

On to `C=CCCC(=O)O`, for which the Potency entry in [1], in [2], in [4], in assay [5], in assay [6] and in assay [8] was “inactive” each time. Besides, the molecule was classed as inactive in assay [3], in assay [9] and in assay [10].

In the case of `[K+]`, the Potency result in [1], in [2], in assay [4], in assay [5], in [6] and in assay [7] was “inactive” throughout. Also, the Potency entry in assay [8] is “inactive”. For the same molecule, the outcome in assay [3], in [9] and in assay [10] was inactive.

In the case of `O=C(O)CNC(=O)c1ccc(CO)o1`, the Potency result in assay [1], in assay [2], in [4], in [5], in assay [6] and in [7] was “inactive” each time. For the same molecule, the Potency entry in assay [8] was “inactive”. Moreover, the molecule was called inactive in [3], in [9] and in assay [10].

With `CN(C)C(=O)Oc1cccc([N+](C)(C)C)c1`, the Potency result in assay [1], in assay [2], in assay [4], in [5], in assay [6] and in [7] was “inactive” throughout. For the same molecule, the Potency result in assay [8] is “inactive”. Further, the molecule was classed as inactive in assay [3], in assay [9] and in assay [10].

Consider `O=S(=O)(O)c1cc(O)c(O)c(S(=O)(=O)O)c1`, for which the Potency result in assay [1], in assay [2], in assay [4], in assay [5], in [6] and in [7] was “inactive” throughout. For the same molecule, the Potency entry in [8] is “inactive”. Also, the result in [3], in [9] and in [10] was inactive.

Turning to `CCCCOCCOC(=O)COc1cc(Cl)c(Cl)cc1Cl`, the Potency entry in assay [1], in assay [2], in assay [4], in [5], in [6] and in assay [7] was “inactive” in each case. The Potency entry in assay [8] was “inactive”. Further, the molecule was called inactive in assay [3], in [9] and in assay [10].

Turning to `Cc1ccc(C(=O)c2ccccc2)cc1`, the Potency entry in [1], in [2], in assay [4], in [5], in assay [6] and in assay [8] was “inactive” in each case. In addition, the outcome in assay [3], in assay [9] and in assay [10] was inactive. Moreover, in assay [7], the Potency is 21.7 µM (active).

In the case of `CC(C)c1ccc2ncccc2c1`, the Potency entry in assay [1], in [2], in assay [4], in assay [5], in assay [6] and in assay [7] was “inactive” throughout. Moreover, in assay [8], the Potency entry is “inactive”. The outcome in assay [3], in assay [9] and in assay [10] was inactive.

Take `C1CCC2(CCCCO2)OC1`: the Potency result in [1], in assay [2], in [4], in assay [5], in assay [6] and in [7] was “inactive” throughout. Further, in [8], the Potency entry is “inactive”. Further, the molecule was classed as inactive in assay [3], in [9] and in assay [10].

For `CC(=O)C1CCCCC1=O` (centres undefined), the Potency result in assay [1], in assay [2], in [4], in assay [5], in assay [6] and in assay [7] was “inactive” each time. Moreover, in [8], the Potency entry is “inactive”. For the same molecule, the outcome in assay [3], in [9] and in assay [10] was inactive.
